Only some compounds are listed: those with a hit (about 19% of all), similar ones and a draw of the others.
TDP1 cell noCPT: qHTS for Inhibitors of human tyrosyl-DNA phosphodiesterase 1 (TDP1): qHTS in cells in absence of CPT; DT40 Tdp1-/- hTDP1 cells, no CPT, ATP luminescence, 48 h; Potency, µM (doses to about 46.2 µM), most hits filed as inhibitors; actives 15% (n = 420,000); AID 686978, 2013; note: nearly all actives have a fitted effect of over 55% in size
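Compound effects on proliferation are scored in DT40 Tdp1-/-;hTDP1 cells in the absence of CPT. ATP levels (CellTiter-Glo luminescence) are recorded after a ≥48 hr, 37 °C incubation.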
IL1B secr inh: inflammasome signaling inhibition, IL-1 beta readout. THP-1 LPS/ATP IL-1B secretion, AlphaLISA, 16 h; active compounds read low. activity change, % at 57.5 µM. actives 4.7% (n = 360,000). AID 743279; in the data active = activity change below about -50%; inconclusive = mostly about -30% to -49%
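Secreted IL-1B measured by AlphaLISA bead assay after 16 h compound exposure of THP-1 cells; compounds (final up to 57.5 uM) added 1 h before LPS (250 ng/mL) and ATP (1.25 mM) stimulation; lower signal means less secretion.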
TDP1 cell CPT: DT40-hTDP1 cell growth loss with CPT. chicken DT40 Tdp1-/-;hTDP1 cells + 20 nM CPT, ATP luminescence, 48 h. Potency, µM (highest dose often 46.2 µM), most hits filed as inhibitors. actives 12% (n = 420,000). AID 686979; note: nearly all actives have a fitted effect of over 55% in size
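Cell growth measured by CellTiter-Glo luminescence after a minimum 48 h, 37 C compound exposure with 20 nM CPT in Tdp1-knockout DT40 cells stably expressing hTDP1, seeded 400/well; qHTS titration format.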
TGFb inhibitor: TGF-b pathway inhibition; Potency, µM (titrated, usually from 46.1 µM), most hits filed as inhibitors; actives 1.2% (n = 410,000); AID 588855; HepG2 CAGA-GFP TGF-b/SMAD3 reporter, GFP fluorescence, 18 h; TGF-beta stimulated, 500 pg/mL final; note: nearly all actives have a fitted effect of over 65% in size
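Cell-based qHTS in HEPG2 carrying a CAGA-GFP Smad reporter; compounds added before 500 pg/mL final TGF-beta, 18 h incubation at 37 degrees C, GFP fluorescence quantified per cell by imaging cytometry.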
HepG2 viability: HepG2 cytotoxicity, counter-screen for TGF-b inhibitors. HepG2 CAGA-GFP viability, ATP luminescence, 18 h. actives 0.76% (n = 410,000). Potency, µM (series often up to 46.1 µM), usual class: cytotoxic
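HepG2 CAGA-GFP cells (1000/well, DMEM with 1% FBS) received compound, then TGF-beta at 500 pg/mL final, and were incubated 18 hours at 37 degrees C. Viability was read by CellTiter-Glo luminescence. Media-only wells were set as complete cell-killing and DMSO as no toxicity.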
S-ASM inh: inhibitors of human secretory acid sphingomyelinase; P17405; placental ASM, HMU-PC fluorogenic substrate, 60 min; Potency, µM (series often up to 57.5 µM), actives largely listed as inhibitors; actives 0.006% (n = 340,000); AID 504937
Target sequence (P17405 47-631 limits assumed): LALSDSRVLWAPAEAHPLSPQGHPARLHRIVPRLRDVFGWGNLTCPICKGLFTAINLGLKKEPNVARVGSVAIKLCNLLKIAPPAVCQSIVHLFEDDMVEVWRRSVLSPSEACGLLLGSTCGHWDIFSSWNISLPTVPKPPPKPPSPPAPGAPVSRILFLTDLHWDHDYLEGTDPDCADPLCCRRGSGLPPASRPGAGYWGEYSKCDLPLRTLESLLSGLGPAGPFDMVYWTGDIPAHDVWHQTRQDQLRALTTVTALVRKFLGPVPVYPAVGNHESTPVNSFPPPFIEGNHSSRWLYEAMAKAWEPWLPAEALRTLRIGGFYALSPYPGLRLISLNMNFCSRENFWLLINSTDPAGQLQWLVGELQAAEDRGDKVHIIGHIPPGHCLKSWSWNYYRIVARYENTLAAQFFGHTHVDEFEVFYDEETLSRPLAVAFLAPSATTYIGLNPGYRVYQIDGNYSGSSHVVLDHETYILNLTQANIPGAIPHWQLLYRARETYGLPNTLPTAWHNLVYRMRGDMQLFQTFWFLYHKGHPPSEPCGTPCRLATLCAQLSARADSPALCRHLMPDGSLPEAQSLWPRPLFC
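HMU-PC0 cleavage (9 uM final) by human placental ASM, 60 min at 37 °C following 10 min compound exposure at RT; stopped at pH 10, fluorescence Ex 386/Em 447 nm.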
Each line names hits and unclear results; the compound was inactive in the other large screens. Unless noted, calls come from the whole dose curve; as a rule, active = well fitted curve in the direction sought with a large enough effect; inconclusive = small, poorly fitted or top-dose-only effect, or another doubt; inactive = no such curve, though single readings can be large; an effect the other way counts as inactive or inconclusive.

N#Cc1cccc(C(c2nnnn2CCc2ccccc2)N2CCN(C3CCCCC3)CC2)c1 (configuration not stated)	TDP1 cell noCPT 18µM, IL1B secr inh inconclusive, TDP1 cell CPT inconclusive
CCCN1CNc2c(c(=O)[nH]c(=S)n2CCc2ccc(OC)cc2)C1	none (no result: IL1B secr inh, TGFb inhibitor, HepG2 viability, S-ASM inh)
Cc1cccc(NC(=O)N2CCc3c(sc4c3CCCC4)C2c2ccc(F)cc2)c1 (configuration not stated)	TDP1 cell noCPT 16µM, TDP1 cell CPT inconclusive (no result: IL1B secr inh, S-ASM inh)
CCOC(=O)c1c(N)sc(C(=O)Nc2ccccc2)c1C	TDP1 cell noCPT 18µM, TDP1 cell CPT inconclusive
CCCCn1cnc2cc(NCc3ccccc3Cl)ccc21	TDP1 cell noCPT inconclusive, TDP1 cell CPT inconclusive, TGFb inhibitor inconclusive (no result: IL1B secr inh, S-ASM inh)
Cc1ncoc1C(=O)N1CCCC(CCC(=O)NCc2ccccc2F)C1 (configuration not stated)	TDP1 cell noCPT 21µM, TDP1 cell CPT inconclusive
Cc1cccc(-c2nc(C(N)=O)c3c(n2)n(-c2ccc4c(c2)OCO4)c(=O)n3C)c1	TDP1 cell noCPT 1.8µM, TDP1 cell CPT inconclusive, TGFb inhibitor inconclusive (no result: IL1B secr inh, S-ASM inh)
NS(=O)(=O)c1ccc(NC(=O)c2nc(S(=O)(=O)Cc3ccccc3F)ncc2Cl)cc1	TDP1 cell noCPT 7.08µM, TDP1 cell CPT 10µM, TGFb inhibitor inconclusive (no result: IL1B secr inh, S-ASM inh)
COC(=O)N1C(=O)[C@](c2ccccc2)(C2CCCC2)N1C(=O)OC	TDP1 cell noCPT inconclusive, IL1B secr inh -95.6, TDP1 cell CPT inconclusive, TGFb inhibitor inconclusive
COC(=O)c1ccc(CSc2nnc(C)s2)cc1	TDP1 cell noCPT 10µM, TDP1 cell CPT 12µM
COc1ccccc1NC(=O)c1c(NCc2sccc2C)sc2c1CCCCC2	TDP1 cell noCPT inconclusive, TDP1 cell CPT inconclusive, TGFb inhibitor inconclusive (no result: IL1B secr inh, S-ASM inh)
COc1ccc(NC(=O)NNC(=O)c2ccc(-c3ccccc3)cc2)cc1	TDP1 cell CPT inconclusive
COc1ccc(NC(=O)c2ccc3c(c2)NC(=O)CS3)cc1	IL1B secr inh inconclusive
CC1CCN(C(=O)c2[nH]cnc2C(=O)Nc2nccs2)CC1	TGFb inhibitor inconclusive
CCn1c(C)nc2cc(C(=O)NNC(=S)Nc3ccccc3)ccc21	none
COc1cc(CNc2ncnc3c2ncn3[C@H]2CN(Cc3ccccc3)C[C@@H](COC(C)=O)O2)cc(OC)c1OC	TDP1 cell noCPT 16.4µM, TDP1 cell CPT inconclusive (no result: S-ASM inh)
COCCNC(=O)C(=O)N/N=C/c1ccc(C(=O)OC)cc1	none
CC(C)(C)c1nnc(NS(=O)(=O)c2ccccc2)s1	none (no result: IL1B secr inh, TGFb inhibitor, HepG2 viability, S-ASM inh)
CC1=C(C(=O)N(C(C)C)C(C)C)CC(CC(=O)NCCN2CCOCC2)C(=O)N1Cc1ccc(C(C)(C)C)cc1 (configuration not stated)	TDP1 cell noCPT 18µM, IL1B secr inh inconclusive, TDP1 cell CPT inconclusive, TGFb inhibitor inconclusive (no result: S-ASM inh)
S=c1[nH]nc(Cc2ccc(Br)cc2)n1/N=C/c1ccc(Cl)cc1	TDP1 cell noCPT inconclusive, IL1B secr inh -63, TDP1 cell CPT inconclusive
Cc1ccc(C)c(CNC(=O)c2cnc3sc(N4CCCC4)nn3c2=O)c1	TDP1 cell noCPT 18.4µM, TDP1 cell CPT 16.4µM, TGFb inhibitor inconclusive (no result: IL1B secr inh, S-ASM inh)
Cc1ccccc1C(=O)NC(=S)NC1CCSC1=O (configuration not stated)	none
Cc1nnc(SCC(=O)Nc2ccc(O)cc2)c2ccccc12	IL1B secr inh -98.5
CC(C)(C)n1ncc2c(=O)n(Cc3ccccc3SC(F)(F)F)cnc21	TGFb inhibitor inconclusive (no result: TDP1 cell noCPT, IL1B secr inh, TDP1 cell CPT, S-ASM inh)
Nc1ccc2oc(=O)c3ccccc3c2c1	IL1B secr inh -76.7

Screens from PubChem BioAssay.
